Experimental data from PubChem BioAssay AID1645882 (National Center for Advancing Translational Sciences (NCATS), 2021).
Where “and” joins values, the source holds several entries; their conditions need not be identical. Equal entries are not always repeated. In all, about 16,000 compounds went through this assay and about 120 (0.75%) were called active. Roughly 4% stayed inconclusive and do not appear here. The call rests on the fitted dose curve; in most records, active means well fitted inhibition curve with a large enough effect; inconclusive means small, poorly fitted or top-dose-only effect; inactive means no such curve, though single readings can be large or run the other way. The list comes from a sample in which actives are over-represented; it also holds similar structures and randomly drawn compounds. Where a call stands in place of a potency, no number is given. A structure can be active in one record and inactive in another.

Target: Rap guanine nucleotide exchange factor 3 (Homo sapiens) (UniProt O95398)
Sequence (O95398 whole entry, looked up): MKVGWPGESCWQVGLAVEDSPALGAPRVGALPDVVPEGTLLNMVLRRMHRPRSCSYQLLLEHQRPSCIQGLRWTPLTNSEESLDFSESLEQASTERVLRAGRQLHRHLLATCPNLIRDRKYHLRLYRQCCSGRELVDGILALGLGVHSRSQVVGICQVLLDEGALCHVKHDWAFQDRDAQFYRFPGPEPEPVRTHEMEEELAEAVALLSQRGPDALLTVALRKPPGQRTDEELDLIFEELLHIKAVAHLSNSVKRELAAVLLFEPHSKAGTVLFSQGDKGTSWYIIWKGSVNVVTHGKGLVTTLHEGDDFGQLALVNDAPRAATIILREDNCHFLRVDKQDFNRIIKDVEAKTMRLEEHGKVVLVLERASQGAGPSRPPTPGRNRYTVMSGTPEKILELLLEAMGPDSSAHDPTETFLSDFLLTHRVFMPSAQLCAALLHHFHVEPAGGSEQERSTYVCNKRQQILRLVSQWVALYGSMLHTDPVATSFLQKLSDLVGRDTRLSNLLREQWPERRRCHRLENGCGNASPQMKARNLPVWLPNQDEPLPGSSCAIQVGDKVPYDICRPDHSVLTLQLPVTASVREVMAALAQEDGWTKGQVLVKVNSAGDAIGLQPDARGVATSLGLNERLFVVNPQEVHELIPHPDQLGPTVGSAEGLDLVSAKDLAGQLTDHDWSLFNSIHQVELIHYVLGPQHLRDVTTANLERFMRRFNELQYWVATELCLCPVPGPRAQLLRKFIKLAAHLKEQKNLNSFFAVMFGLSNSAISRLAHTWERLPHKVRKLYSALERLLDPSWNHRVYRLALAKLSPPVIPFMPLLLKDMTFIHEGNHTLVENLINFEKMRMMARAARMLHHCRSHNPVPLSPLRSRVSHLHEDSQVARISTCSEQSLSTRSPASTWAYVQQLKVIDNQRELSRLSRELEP
Experiment: Validation qHTS for antagonist of cAMP-regulated guanine nucleotide exchange factor 3 (EPAC1); further: nearly all actives have a fitted effect of over 75% in size
Conditions: EPAC1 Rap1B-BODIPY-GDP exchange, fluorescence; series mostly up to 150 µM
Procedure, shortened: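 EPAC1 (100 nM) mixed with 250 nM RAP1B-BODIPY-GDP and 50 uM GDP; compounds in concentration series, 5 min at room temperature. Fluorescence (ex 480/em 540 nm) read every 5 min for 30 min; normalized to ATA control and DMSO.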
Potency means the concentration at half of the fitted maximal effect.

| Compound | Potency | activity change, negative = inhibition |
| --- | --- | --- |
| Nc1nc2c(nc(Br)n2[C@@H]2O[C@H]3COP(=O)(O)O[C@H]3[C@@H]2O)c(=O)[nH]1 | inactive |  |
| COc1ccc(C(C)=O)cc1 | inactive |  |
| Fc1ccc(N2CCN(Cc3ccc4c(c3)CN(Cc3cccn3-c3cccnc3)CCO4)CC2)cc1 | inactive |  |
| c1csc(CNc2ncncc2-c2ccoc2)c1 | inactive |  |
| C(=C\c1ccncc1)/c1ccccc1 | inactive |  |
| COc1ccc(-c2nc3cnc(Nc4ccccc4)nc3n(Cc3cccs3)c2=O)cc1 | inactive |  |
| Cc1coc2c1C(=O)C(=O)c1c-2ccc2c1CCCC2(C)C | inactive |  |
| N[C@@H](Cc1ccc(O)c(O)c1)C(=O)O | inactive |  |
| COc1cccc(Nc2ncc3nc(-c4ccccc4)c(=O)n(Cc4cccs4)c3n2)c1 | inactive |  |
| Oc1ccc2c(c1)OC(c1ccc(O)c(O)c1)C(O)C2 (configuration not stated) | inactive |  |
| CCCN1CCC(=O)N([C@H](CO)Cc2ccccc2)CC1 | inactive |  |
| Oc1c(Cl)cc(Cl)c(Cl)c1Cc1c(O)c(Cl)cc(Cl)c1Cl | 56.2 µM (active) and inactive |  |
| COc1cc(C(=O)NS(=O)(=O)c2ccccc2C)ccc1Cc1cn(C)c2ccc(NC(=O)OC3CCCC3)cc12 | 89.1 µM (active) |  |
| Cc1cccc(C(=O)NCc2nc(-c3cccc(NC(=O)C4CCCN(C)C4)c3)oc2C)n1 (configuration not stated) | inactive |  |
| COc1ccc(C(=O)N2CCC3(CC2)CN(c2ccccc2)C3)cc1 | inactive |  |
| Cc1cc(N)c2cc(NC(=O)Nc3ccc4nc(C)cc(N)c4c3)ccc2n1 | 28.2 µM (active) |  |
| COc1ccc(-c2nc3cnc(N(C)C)nc3n(C)c2=O)cc1 | inactive |  |
| CN(C)C(=O)CCSC(SCCC(=O)O)c1cccc(/C=C/c2ccc3ccc(Cl)cc3n2)c1 (configuration not stated) | inactive |  |
| CCN(CC)CCOC[C@H]1O[C@@H](O)[C@H](OCCN(CC)CC)[C@@H](O)[C@@H]1O | inactive |  |
| Cc1ccc(C(=O)NCCc2nnc3n2CCN(Cc2cc(C)cc(C)c2)CC3)cc1 | inactive |  |
| COc1cc2c(cc1OC)CN(C(=O)[C@@H]1C[C@H](NCc3cn(C)c4ccccc34)CN1C1Cc3ccccc3C1)CC2 | inactive |  |
| Cn1cccc1C(=O)N1CCC[C@@]2(CCN(c3cccc(-c4ccccc4)c3)C2)C1 | inactive |  |
| CCn1nc(C)cc1C(=O)N1CCC2(CC1)c1ccccc1[C@@H](NC(=O)c1cccnc1)[C@@H]2O | inactive |  |
| COc1ccc(-c2nc3cc(C)ccc3cc2CN(C(=O)c2ccc(C)s2)C2CC2)cc1OC | inactive |  |
| Cc1ncc2c(c1CNC(=O)c1ccc3c(c1)OCO3)CCN(C(=O)c1scc3c1CCCC3)C2 | inactive |  |
| C[C@]12C[C@H](O)CC(CO)(CO)C1[C@H](O)C[C@@]13CC4[C@@H](CC12)[C@@]4(C)C3 (some centres not stated) | inactive |  |

| Compound | Potency | activity change, negative = inhibition |
| --- | --- | --- |
| Cc1c(S(=O)(=O)O)oc2c1C(=O)C(=O)c1c-2ccc2c1CCCC2(C)C | 100 µM (active) |  |
| [N-]=[N+]=Nc1nc2c(N)ncnc2n1C1OC(CO)C(O)C1O (configuration not stated) | inactive |  |
| O=c1cc(-c2ccc(O)cc2)oc2cc(O)cc(O)c12 | inactive |  |
| COc1cc([C@@H]2c3cc4c(cc3C(OC3OC5COC(C)OC5C(O)C3O)C3COC(=O)[C@@H]32)OCO4)cc(OC)c1O (some centres not stated) | inactive |  |
| O=C(Nc1cccc(C(=O)Nc2ccc(S(=O)(=O)O)c3cc(S(=O)(=O)O)cc(S(=O)(=O)O)c23)c1)Nc1cccc(C(=O)Nc2ccc(S(=O)(=O)O)c3cc(S(=O)(=O)O)cc(S(=O)(=O)O)c23)c1 | 25.1 µM (active) |  |
| COC(=O)N1CCC[C@@]2(CCN(Cc3nccs3)C2)C1 | inactive |  |
| Cc1ccc2c(Cl)cc(Cl)c(O)c2n1 | inactive |  |
| COc1ccc(C(=O)N2CCC3(CC2)CN(c2ncccn2)C3)cc1 | inactive |  |
| C[C@@H]1NC(=O)OC1c1ccco1 (some centres not stated) | inactive |  |
| O=C(c1cccc(F)c1)N1CCC[C@@]2(CCN(Cc3ccncc3)C2)C1 | inactive |  |
| O=C(c1n[nH]c2c1CCCC2)N1CCOc2ccc(C(O)C3CCCCC3)cc2C1 (configuration not stated) | inactive |  |
| OCCN1CCN(CCCN2c3ccccc3Sc3ccc(Cl)cc32)CC1 | inactive |  |
| CCCC(=O)c1cc(O)c(O)cc1O | 63.1 µM (active) |  |
| O=C(c1cccnc1)C1CCCN(Cc2ccc3c(c2)CN(C(=O)c2cccc(Cl)c2)CCO3)C1 (configuration not stated) | inactive |  |
| C1=C(c2ccc3c(c2)CN(Cc2cccn2-c2ncccn2)CCO3)Cc2ccccc21 | inactive |  |
| Cc1ccccc1C1(CC(=O)N2CC3(C)CC2CC(C)(C)C3)CC(=O)N(Cc2cccnc2)C1=O (configuration not stated) | inactive |  |
| Nc1ncnc2c1nc(Br)n2C1OC(CO)C(O)C1O (configuration not stated) | inactive |  |
| CCCCC(CC)COC(=O)CC(C(=O)OCC(CC)CCCC)S(=O)(=O)O (configuration not stated) | 56.2 µM (active) and 25.1 µM (active) |  |
| O=C(/C=C/c1ccc(O)c(O)c1)OCCc1ccccc1 | inactive |  |
| N#C/C(=C\c1ccc(O)c(O)c1)C(N)=O | inactive |  |
| CC(NNC(=O)c1ccccc1)c1ccccc1 (configuration not stated) | inactive |  |
| CC1(COc2ccc(CC3SC(=O)NC3=O)cc2)CCCCC1 (configuration not stated) | 35.5 µM (active) | 12.3% [at 15.3 µM] (inactive) |
| O=C(/C=C\c1ccc(O)c(O)c1)O[C@@H](Cc1ccc(O)c(O)c1)C(=O)O | inactive |  |
| CS(=O)(=O)Nc1cccc(-c2nccc(NCc3cccs3)n2)c1 | inactive |  |
| COc1ccc(-c2nc3cnc(Nc4cccc(OC)c4)nc3n(Cc3cccs3)c2=O)cc1 | 100 µM (active) |  |
| COc1ccc(C(=O)C[n+]2ccccc2Cl)cc1 | inactive |  |

| Compound | Potency | activity change, negative = inhibition |
| --- | --- | --- |
| Nc1nc2c(nc(Sc3ccc(Cl)cc3)n2C2OC(CO)C(O)C2O)c(=O)[nH]1 (configuration not stated) | inactive |  |
| Nc1nc2c(nc(Br)n2C2OC3COP(=O)(O)O[C@@H]3C2O)c(=O)[nH]1 (some centres not stated) | inactive |  |
| OC(c1ccc2c(c1)CN(Cc1c[nH]c3ccccc13)CCO2)c1ccccn1 (configuration not stated) | inactive |  |
| COc1cc(O)c(C(=O)c2ccccc2)cc1S(=O)(=O)O | inactive |  |
| CN(CCOc1ccc(CC2SC(=O)NC2=O)cc1)c1ccccn1 (configuration not stated) | inactive |  |
| CCC1CN(CCNC(=O)c2ccccc2-n2cccn2)Cc2cc(OC)ccc2O1 (configuration not stated) | inactive |  |
| N#C/C(=C\c1ccc(O)c(O)c1)C(=O)NCCCc1ccccc1 | 63.1 µM (active) and inactive |  |
| O=C(OC1Cc2c(O)cc(O)cc2OC1c1cc(O)c(O)c(O)c1-c1c(C2Oc3cc(O)cc(O)c3CC2OC(=O)c2cc(O)c(O)c(O)c2)cc(O)c(O)c1O)c1cc(O)c(O)c(O)c1 (configuration not stated) | 63.1 µM (active) |  |
| O=C(O)c1cc(O)c2c(c1)[C@H]([C@H]1c3cc(C(=O)O)cc(O)c3C(=O)c3c(O[C@@H]4O[C@H](CO)[C@@H](O)[C@H](O)[C@H]4O)cccc31)c1cccc(O[C@@H]3O[C@H](CO)[C@@H](O)[C@H](O)[C@H]3O)c1C2=O | 100 µM (active) |  |
| O=c1c(-c2ccc(Cl)cc2)nc2cnc(N3CCNCC3)nc2n1CCc1ccccc1 | inactive |  |
| COc1ccc(-n2c(=O)c(CCc3ccccc3)nc3cnc(N4CCNCC4)nc32)cc1 | inactive |  |
| CCOc1nc2cccc(C(=O)O)c2n1Cc1ccc(-c2ccccc2-c2nn[nH]n2)cc1 | inactive |  |
| CC(C)c1c(C(=O)NCC(C)(C)N2CCOCC2)cnn1-c1nccc(-c2ccccc2F)n1 | inactive |  |
| O=C1C=CC2=C3c4cc(O)c(O)cc4CC3(O)COC2=C1O (configuration not stated) | 56.2 µM (active) and 25.1 µM (active) |  |
| O=c1c(O)c(-c2ccc(O)cc2)oc2cc(O)cc(O)c12 | inactive |  |
| CC(C)C(N)C(=O)NC(Cc1c[nH]c2ccccc12)C(=O)O (configuration not stated) | inactive |  |
| O=c1cc(-c2ccc(O)c(O)c2)oc2cc(OC3OC(CO)C(O)C(O)C3O)cc(O)c12 (configuration not stated) | 39.8 µM (active) |  |
| CCOC(=O)[C@@H](C)N(C(=O)OC(C)(C)C)S(=O)(=O)N(Cc1ccccc1)[C@@H](C(=O)OC)C(C)C | inactive |  |
| CCCOC(=O)c1cc(O)c(O)c(O)c1 | inactive |  |
| COC(=O)[C@@H]1[C@@H]2C[C@H]3c4[nH]c5ccccc5c4CCN3C[C@@H]2CC[C@@H]1O | inactive |  |
| COc1cc(=O)n2c(c1C(=O)N(C)Cc1nonc1C)CCN(Cc1ccsc1)CC2 | inactive |  |
| Cc1ccc(C(=O)N(Cc2cc3cc4c(cc3nc2N2CCOCC2)CCC4)CC2CCCO2)cc1 (configuration not stated) | inactive |  |
| COc1ccc(-c2nc3cnc(N4CCN(C)CC4)nc3n(-c3ccc(OC)cc3)c2=O)cc1 | inactive |  |
| Nc1ccc(O)cc1 | inactive |  |
